{"source": "paper PMC4552634", "about": "“A New Set of Chemical Starting Points with Plasmodium falciparum Transmission-Blocking Potential for Antimalarial Drug Discovery” (PLoS ONE, 2015)", "note": "The whole screen tested about 13,000 compounds, of which about 3,200 (25%) showed an effect of 50% or more. Some of the results follow.", "data": [{"system": "P. falciparum stage V gametocytes", "design": "BacTiter-Glo ATP luminescence viability of purified stage V gametocytes in 384-well plates, per cent inhibition versus DMSO", "details": "48 h, 5 µM; inhibitor", "units": {"% Inhibition": "%"}, "values": [{"smiles": "Cc1cccc2[nH]c(-c3cccc(-c4cccc(CN5CCC(CO)CC5)c4)c3)nc12", "note": "[TCMDC-133131]", "% Inhibition": -22.3}, {"smiles": "O=C(NC1CCN(Cc2ccccc2)CC1)c1ccc(CNC2CCN(Cc3ccccc3)CC2)cc1", "note": "[TCMDC-140787]", "% Inhibition": 27.85}, {"smiles": "COc1cc(OC)c2c(c1Cl)O[C@]1(C2=O)C(=O)C(Cc2ccccc2)(Cc2ccccc2)C(=O)C[C@H]1C", "note": "[TCMDC-131804]", "% Inhibition": 9.09}, {"smiles": "O=C(NCCNc1ccnc(Nc2ccc(F)cc2)n1)c1cc2ccccc2s1", "note": "[TCMDC-133637]", "% Inhibition": -20.49}, {"smiles": "CC1CCN(CC[C@H]2CCCN2S(=O)(=O)c2cccc(NC(=O)c3ccc(-c4ccc(Cl)cc4)o3)c2)CC1", "note": "[TCMDC-141078]", "% Inhibition": -28.73}, {"smiles": "O=C(Cc1cc(F)cc(F)c1)NC1CCN(c2ccnc3cc(Cl)ccc23)C1", "note": "(stereo not drawn) [TCMDC-133667]", "% Inhibition": 8.938}, {"smiles": "CCC[C@@H]([C@@H](CC(C)C)C(=O)N[C@@H](CCCCNC(=O)c1cccc(OC)c1)C(=O)Nc1nccs1)N(O)C=O", "note": "[TCMDC-137305]", "% Inhibition": 57.38}, {"smiles": "Cc1[nH]c(C)c(-c2ccc(OCc3cc(C(F)(F)F)cc(C(F)(F)F)c3)nc2)c(=O)c1Br", "note": "[TCMDC-135815]", "% Inhibition": 65.31}, {"smiles": "C=CCN(c1ccc(OC)cc1)S(=O)(=O)c1ccc(Cl)c(C(=O)Nc2cccc(C#N)c2)c1", "note": "[TCMDC-123716]", "% Inhibition": -20.14}, {"smiles": "COc1ccc2nccc([C@@H](O)CN3CCC(NCc4ccc5nnsc5c4)CC3)c2c1", "note": "[TCMDC-140923]", "% Inhibition": 19.95}, {"smiles": "COc1ccc2nc(Nc3nc(-c4ccccn4)cs3)sc2c1", "note": "[TCMDC-125541]", "% Inhibition": 1.427}, {"smiles": "Cc1ccc(C2CC(c3cccs3)=NN2C(=O)c2ccc(Br)o2)cc1", "note": "(stereo not drawn) [TCMDC-125610]", "% Inhibition": 12.81}, {"smiles": "COc1c(C2CCN(CCCCNC(=O)c3cc(-c4ccc(Cl)cc4)oc3C)CC2)ccc2c1CCCC2", "note": "[TCMDC-134696]", "% Inhibition": 7.674}, {"smiles": "Oc1ccc(CCNc2nc(NCc3ccccc3-c3ccc(C(F)(F)F)cc3)nc(N3CCNCC3)n2)cc1", "note": "[TCMDC-138323]", "% Inhibition": -0.8501}, {"smiles": "O=C(/C=C/c1ccc(Cl)c(Cl)c1)NCCCCCN1CCC(C(=O)Nc2ccc(Cl)cc2)CC1", "note": "[TCMDC-136116]", "% Inhibition": -21.25}, {"smiles": "CC(=O)Nc1ncc(C(=O)Nc2cccc(-c3ccc(-c4nc5cc(C(F)(F)F)ccc5[nH]4)s3)c2)s1", "note": "[TCMDC-136915]", "% Inhibition": 15.71}, {"smiles": "CCCCN(Cc1cc(Cl)c(OC)c(OC)c1)c1ccc(C(O)(C(F)(F)F)C(F)(F)F)cc1", "note": "[TCMDC-135446]", "% Inhibition": 54.26}, {"smiles": "CN1CCN(CCCCNc2c3ccccc3nc3ccccc23)CC1", "note": "[TCMDC-137479]", "% Inhibition": 105.4}, {"smiles": "Cc1sc2nc(CN3CCCC3)nc(-n3c(NCCO)nc4ccccc43)c2c1C", "note": "[TCMDC-124811]", "% Inhibition": 45.04}, {"smiles": "O=C(/C=C/c1ccc(Cl)c(Cl)c1)NCCCCCCN1CCN(C(=O)Nc2ccc(Cl)c(Cl)c2)CC1", "note": "[TCMDC-135835]", "% Inhibition": 30.42}, {"smiles": "CCc1c(C)nc2nc(Cc3cccc(F)c3)nn2c1N1CCN(c2ccccn2)CC1", "note": "[TCMDC-124593]", "% Inhibition": 5.465}]}]}
